Screening results as filed in PubChem BioAssay.
CASP6 VEID inh: caspase-6 (human) enzyme inhibition; P55212; purified caspase-6, Z-VEID-R110 cleavage fluorescence; inhibition, % at 12.5 µM; 350,000 tested, 0.53% active; AID 686996;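 active = mean inhibition across replicates at least about 35%, with every replicate also reaching that limit, limit read from the data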
Ecoli rRNA inh: inhibits bacterial ribosomal RNA function over humanized ribosomes | E. coli WT GFP vs humanized-ribosome RFP mutants, fluorescence, 24 h; hits give low values; DMSO median 0, no signal -100 | GFP signal change (wild-type ribosome), % (concentration not given with the values) | 350,000 tested, 1.6% active;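 active = significant combined selectivity score with lowered wild-type GFP, culture density cut under 30%, mutant RFP and density less affected; inactive = any of these conditions unmet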
RAD52 inh: RAD52 (human) annealing inhibition; P43351; recombinant RAD52 DNA annealing, FRET fluorescence; inhibition, % at 18.7 µM; 360,000 tested, 0.46% active; AID 651710;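 active = every replicate showing at least 50% inhibition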
MLL AF4-AF9 inh: blocks AF4 peptide binding to human AF9. P42568. AlphaScreen, biotin-AF4 peptide binding to FLAG-AF9. inhibition, % at 10 µM. 350,000 tested, 0.47% active. AID 651704;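 active = every replicate reaching a set inhibition limit, whatever the replicate mean, cut at about 25% in these data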
NSD2 inh: inhibitors of human histone methyltransferase NSD2. O96028. NSD2 peptide methylation, AlphaScreen, 120 min. inhibition, % at 12.5 µM. 310,000 tested, 0.54% active. AID 743445; in the data active = inhibition above about 50%
Large screens that a line does not name were inactive. In the library only some 2.5% were active in any assay of this set; here they are far more common.

N/C(=N\C(=S)Nc1ccccc1)c1ccccc1	MLL AF4-AF9 inh 43
CC(C)c1cccc(NC(=O)C[C@H]2CC[C@H]3[C@@H](COc4ccc(NC(=O)c5ccc(C#N)cc5)cc4C(=O)N3C)O2)c1	none (no result: CASP6 VEID inh, RAD52 inh, NSD2 inh)
Cc1c(C#N)c(N)nc2c3c(sc12)NC(=O)CC3c1ccccc1 (centres undefined)	NSD2 inh 65 (no result: CASP6 VEID inh, Ecoli rRNA inh, RAD52 inh, MLL AF4-AF9 inh)
O=C(C1=C[C@@H](c2ccc(C(F)(F)F)cc2)C[C@@H](OCc2ccc(CO)cc2)O1)N1CCCCCCC1	none (no result: Ecoli rRNA inh, NSD2 inh)
CC(=O)Nc1ccc(S(=O)(=O)NC2=C(N3CCN(C)CC3)C(=O)c3ccccc3C2=O)cc1	CASP6 VEID inh 44
COc1ccc(C(=O)c2cc([N+](=O)[O-])ccc2N2CCOCC2)cc1	Ecoli rRNA inh -19
C[C@@H]1CN([C@H](C)CO)C(=O)c2cccc(NC(=O)Nc3ccc(C(F)(F)F)cc3)c2O[C@@H]1CN(C)S(=O)(=O)c1ccccc1	none (no result: CASP6 VEID inh, RAD52 inh, MLL AF4-AF9 inh, NSD2 inh)
O=C(CN1CCN(C(c2ccccc2)c2ccccc2)CC1)N1CCN(c2ccccc2)CC1	Ecoli rRNA inh -38 (no result: MLL AF4-AF9 inh)
COc1ccc2c3c(n(C)c2c1)[C@H](CO)N(C(=O)Nc1ccc(F)cc1)CC31CN(Cc2cccnc2)C1	none (no result: NSD2 inh)
CN(C(=O)CSc1nc(N)cc(=O)[nH]1)C1CCCCC1	none
C[C@H]1CN([C@@H](C)CO)S(=O)(=O)c2ccc(C#Cc3ccccc3)cc2O[C@H]1CN(C)C	none (no result: NSD2 inh)
CCOC(=O)C1(CCOc2ccccc2)CCN(Cc2ccc(O)cc2)CC1	none
COc1ccc(NC(=O)Nc2ccc3c(c2)C(=O)N([C@@H](C)CO)C[C@H](C)[C@H](CN(C)C(=O)CCCN(C)C)OCCCC[C@H](C)O3)cc1	none (no result: NSD2 inh)
O=C(NC1CCCc2c1cnn2-c1ccc(F)cc1F)c1ccccc1N1CCOCC1 (centres undefined)	Ecoli rRNA inh -29
Nc1c(C(=O)CCC(=O)O)oc2ccc(Cl)cc12	none (no result: NSD2 inh)
Cn1cnc(S(=O)(=O)N2CCCCN3[C@@H](CO)[C@@H](c4ccc(-c5ccccc5F)cc4)[C@@H]3C2)c1	none (no result: NSD2 inh)
CO[C@@H]1CN(C)C(=O)c2cc(NC(=O)c3nc4ccccc4s3)ccc2OC[C@@H](C)N(Cc2ccccc2)C[C@H]1C	none (no result: NSD2 inh)
COc1ccc(Cl)cc1NC(=S)N(Cc1cccnc1)Cc1ccco1	Ecoli rRNA inh -24.1
O=C(CSc1nnnn1-c1ccccc1)CSc1nnnn1-c1ccccc1	Ecoli rRNA inh -28
COc1ccc2c3c([nH]c2c1)[C@@H](CO)N(C)CC31CN(C(=O)c2ccccn2)C1	none (no result: CASP6 VEID inh, RAD52 inh, NSD2 inh)
c1ccc(Cn2cc(CSc3ccccc3)nn2)cc1	Ecoli rRNA inh -33 (no result: NSD2 inh)
CC(=O)Nc1nc(-c2ccc([N+](=O)[O-])cc2)cs1	none
COc1ccc(CNC(=O)N(C)C[C@H]2OCc3ccccc3-c3ccccc3C(=O)N([C@@H](C)CO)C[C@@H]2C)cc1	none (no result: CASP6 VEID inh, RAD52 inh, MLL AF4-AF9 inh, NSD2 inh)
C[C@H]1CN([C@@H](C)CO)C(=O)c2cc(C#CC3CCCCC3)cnc2O[C@H]1CN(C)C(=O)NC1CCCC1	none (no result: NSD2 inh)
O=C(O)CC1(CC(=O)Nc2ccc3ccccc3c2)CCCCC1	none (no result: CASP6 VEID inh, Ecoli rRNA inh, RAD52 inh, MLL AF4-AF9 inh)
CC(C)c1c(C(=O)N/N=C/c2c[nH]c3ccccc23)nnn1-c1nonc1N	Ecoli rRNA inh -17.9
O=C(c1cccnc1)N1CC(=O)N2[C@H](C1)[C@H](c1ccc(-c3cccnc3)cc1)[C@@H]2CO	MLL AF4-AF9 inh 31.7 (no result: NSD2 inh)
CCOc1ccc(-c2c[n+]3c(n2-c2ccccc2)CCCCC3)cc1	Ecoli rRNA inh -39
COc1ccc2[nH]cc(C(=O)NCCc3ccccc3)c(=O)c2c1	Ecoli rRNA inh -20.6
COc1ccc(CCNC(=O)C2CC(=O)N(c3ccc(C)cc3)C2)cc1 (centres undefined)	none
NNC(=O)Cc1csc(-c2ccccc2)n1	Ecoli rRNA inh -27.9
Cc1onc(-c2ccccc2)c1C(=O)Nc1ccccc1N1CCOCC1	none (no result: CASP6 VEID inh, Ecoli rRNA inh, RAD52 inh, MLL AF4-AF9 inh)
COc1ccc(S(=O)(=O)Nc2ccc3c(c2)C(=O)N([C@H](C)CO)C[C@H](C)[C@@H](CN(C)C(=O)Nc2ccc(F)cc2)OCCCC[C@@H](C)O3)cc1	none (no result: NSD2 inh)
CO[C@H]1CC[C@@H]2CCN(C)C(=O)[C@@H](C)N(C)C(=O)c3cc(C#N)ccc3OC[C@H]1O2	none (no result: CASP6 VEID inh, RAD52 inh, MLL AF4-AF9 inh, NSD2 inh)
O=C1/C(=C/c2cccc(O)c2)SC(=S)N1CC1CCCO1 (centres undefined)	none (no result: NSD2 inh)
C=CCn1c(=N)c(C(=O)NCCCOC)cc2c(=O)n3cccc(C)c3nc21	none (no result: CASP6 VEID inh, Ecoli rRNA inh, RAD52 inh, MLL AF4-AF9 inh)
Cc1onc(-c2ccccc2)c1-c1nnc(-c2ccccc2C(F)(F)F)o1	Ecoli rRNA inh -19.9
C[C@@H]1CN([C@@H](C)CO)C(=O)c2cc(NS(=O)(=O)c3ccc(Cl)cc3)ccc2O[C@@H]1CN(C)S(=O)(=O)c1ccccc1	none (no result: CASP6 VEID inh, RAD52 inh, MLL AF4-AF9 inh, NSD2 inh)
COc1ccc(NC(=O)CSc2sc3c(O)cc(=O)[nH]c3c2C#N)c(OC)c1	CASP6 VEID inh 59
C[C@H]1CN([C@@H](C)CO)C(=O)c2cc(C#CC3CCCCC3)cnc2O[C@@H]1CN(C)S(=O)(=O)c1cccc(F)c1	MLL AF4-AF9 inh 32 (no result: NSD2 inh)
Cc1ccccc1NC(=O)Nc1ccc2c(c1)C(=O)N(C)[C@H]1CC[C@@H](CC(=O)NCC3CC3)O[C@@H]1CO2	none (no result: NSD2 inh)
CCc1ccc(OCC(=O)O/N=C(\N)c2ccccn2)cc1	Ecoli rRNA inh -22.4
O=C(Nc1ccc(F)cc1)N[C@@H]1C[C@@H]2O[C@@H](CO)CC[C@@H]2O[C@@H]1CCc1ccc(-c2ccccc2)cc1	none (no result: Ecoli rRNA inh, NSD2 inh)
O=C(c1ccccc1)N1CC2(C1)[C@@H](c1ccccc1)[C@@H](CO)N2Cc1cccnc1	none (no result: CASP6 VEID inh, RAD52 inh, MLL AF4-AF9 inh, NSD2 inh)
CCCCC(=O)NC(c1ccc(N(C)C)cc1)c1ccc2cccnc2c1O (centres undefined)	MLL AF4-AF9 inh 57
CO[C@H]1CN(C)C(=O)c2ccc(NC(=O)Nc3ccc(Cl)c(Cl)c3)cc2OC[C@H](C)NC[C@@H]1C	RAD52 inh 50.7 (no result: NSD2 inh)
CCN1CCN(CCNC(=O)c2ccc3c(c2)N(Cc2ccc(F)cc2)C(=O)/C(=C/c2ccccc2)S3)CC1	RAD52 inh 73, MLL AF4-AF9 inh 58
O=C(CN1CCN(Cc2ccc(Cl)cc2)CC1)N/N=C/C=C/c1ccccc1[N+](=O)[O-]	Ecoli rRNA inh -42.4
CC(=O)NC(Cc1c[nH]c2ccccc12)C(=O)NCc1ccco1 (centres undefined)	none
O=C(CSCc1ccc(Cl)cc1Cl)Nc1ccc(O)cc1C(=O)O	none
C[C@H](CO)N1C[C@H](C)[C@H](CN(C)C(=O)Nc2ccc(F)cc2)Oc2ccc(NC(=O)Nc3ccc4c(c3)OCO4)cc2C1=O	none (no result: CASP6 VEID inh, RAD52 inh, MLL AF4-AF9 inh, NSD2 inh)
C[C@@H]1CCCCO[C@@H](CN(C)S(C)(=O)=O)[C@H](C)CN([C@H](C)CO)C(=O)c2cc(NS(=O)(=O)c3ccccc3)ccc2O1	none (no result: NSD2 inh)
Cc1ccc(C2CC(=O)C=C(NCC(C)C)C2)cc1 (centres undefined)	none
C[C@H](CO)N1C[C@H](C)[C@@H](CN(C)S(=O)(=O)c2ccc(F)cc2)OCCCC[C@H](C)Oc2ccc(NC(=O)Nc3ccccc3)cc2C1=O	none (no result: CASP6 VEID inh, RAD52 inh, MLL AF4-AF9 inh, NSD2 inh)
O=[N+]([O-])c1cc(C(F)(F)F)cc([N+](=O)[O-])c1NCCNC(=S)Nc1cccc(F)c1	Ecoli rRNA inh -25 (no result: MLL AF4-AF9 inh)
Cc1ccc(-n2c(O)c(C=Nc3ccccc3-c3n[nH]c(=S)[nH]c3=O)c3ccccc3c2=O)cc1C	Ecoli rRNA inh -38
